According to PubChem BioAssay (NCI):
The panel holds about 83,000 compounds, 20% with a hit somewhere; the sample as a whole holds those more often.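 Cell lines were cultured in 96-well plates, exposed to a single compound concentration, and assessed for percent growth 48 hours later.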 The source made the active and inactive calls. How the source made its calls: active means growth percent below 10; inactive means the rest.

Key:
Assay in all cases: NCI-60 one-dose screen, 48 h (100 = growth as untreated, 0 = no growth, -100 = all killed)
Conditions in all cases: 10 µM
RPMI-8226 leukemia = tested on: RPMI-8226 leukemia
OVCAR-8 ovarian = tested on: OVCAR-8 ovarian
OVCAR-5 ovarian = tested on: OVCAR-5 ovarian
OVCAR-4 ovarian = tested on: OVCAR-4 ovarian
SK-OV-3 ovarian = tested on: SK-OV-3 ovarian
IGROV1 ovarian = tested on: IGROV1 ovarian
OVCAR-3 ovarian = tested on: OVCAR-3 ovarian
HS 578T breast = tested on: HS 578T breast
NCI/ADR-RES ovarian = tested on: NCI/ADR-RES ovarian
BT-549 breast = tested on: BT-549 breast
MDA-MB-435 melanoma = tested on: MDA-MB-435 melanoma
SW-620 colon = tested on: SW-620 colon
MCF7 breast = tested on: MCF7 breast
HCT-116 colon = tested on: HCT-116 colon
HCC-2998 colon = tested on: HCC-2998 colon
KM12 colon = tested on: KM12 colon
T-47D breast = tested on: T-47D breast

Measured: growth

NC1(C(=O)O)CSSC1
inactive: RPMI-8226 leukemia 100% | OVCAR-8 ovarian 40.7% | OVCAR-5 ovarian 113% | OVCAR-4 ovarian 76.8% | SK-OV-3 ovarian 108% | IGROV1 ovarian 90% | OVCAR-3 ovarian 93% | HS 578T breast 53.6% | NCI/ADR-RES ovarian 59.8% | BT-549 breast 85.4% | MDA-MB-435 melanoma 89.4% | SW-620 colon 99.4% | MCF7 breast 43.4% | HCT-116 colon 83.1% | HCC-2998 colon 118% | KM12 colon 93.4%

Clc1ccc(Sc2nc(NC3CC3)nc(Sc3ccc(Cl)cc3)n2)cc1
inactive: RPMI-8226 leukemia 62% | OVCAR-8 ovarian 87.4% | OVCAR-5 ovarian 92.9% | OVCAR-4 ovarian 66.3% | SK-OV-3 ovarian 72.8% | IGROV1 ovarian 64.7% | OVCAR-3 ovarian 85.8% | HS 578T breast 96.1% | T-47D breast 65% | BT-549 breast 104% | MDA-MB-435 melanoma 87.8% | MCF7 breast 72% | HCT-116 colon 53.7% | HCC-2998 colon 90.2% | KM12 colon 76.6%

CCCCCCCCCCCC[n+]1ccc(C(N)=O)cc1
active: RPMI-8226 leukemia -6.05% | IGROV1 ovarian -18.7% | KM12 colon -47%
inactive: OVCAR-8 ovarian 16.1% | OVCAR-5 ovarian 20.5% | OVCAR-4 ovarian 48.8% | SK-OV-3 ovarian 45.5% | OVCAR-3 ovarian 23.2% | HS 578T breast 31.3% | NCI/ADR-RES ovarian 103% | T-47D breast 38.8% | MDA-MB-435 melanoma 33.6% | SW-620 colon 23.6% | MCF7 breast 40.2% | HCT-116 colon 25.6% | HCC-2998 colon 25.8%

O=C(O)C(SC(C(=O)O)c1ccccc1)c1ccccc1 (centres undefined)
inactive: RPMI-8226 leukemia 102% | OVCAR-8 ovarian 110% | OVCAR-5 ovarian 106% | OVCAR-4 ovarian 102% | SK-OV-3 ovarian 99.7% | IGROV1 ovarian 115% | OVCAR-3 ovarian 114% | HS 578T breast 113% | NCI/ADR-RES ovarian 106% | BT-549 breast 101% | MDA-MB-435 melanoma 116% | SW-620 colon 107% | MCF7 breast 96.3% | HCT-116 colon 106% | HCC-2998 colon 103% | KM12 colon 113%

CC(C)(C)NC/C(=C\c1ccccc1)C(=O)c1ccccc1
active: RPMI-8226 leukemia -0.943% | OVCAR-8 ovarian -29.1% | OVCAR-5 ovarian -42.7% | IGROV1 ovarian 0.595% | OVCAR-3 ovarian -43.1% | NCI/ADR-RES ovarian -30.7% | MDA-MB-435 melanoma 4.28% | SW-620 colon -30.6% | MCF7 breast 7.56% | HCT-116 colon -95.3% | HCC-2998 colon -78.6%
inactive: OVCAR-4 ovarian 30.7% | SK-OV-3 ovarian 57.9% | HS 578T breast 38.2% | BT-549 breast 15.8% | KM12 colon 14%

CN(C)CCNC(=O)c1cccn2c(=O)c3cc4ccccc4cc3nc12
active: RPMI-8226 leukemia -29.2% | OVCAR-8 ovarian -9.49% | OVCAR-4 ovarian -3.24% | OVCAR-3 ovarian -15.3% | HS 578T breast -14.5% | NCI/ADR-RES ovarian 5.94% | T-47D breast 5.57% | MDA-MB-435 melanoma -68.6% | SW-620 colon -11.9% | MCF7 breast 4.71% | HCT-116 colon -41% | KM12 colon -10.2%
inactive: OVCAR-5 ovarian 29.6% | SK-OV-3 ovarian 19.5% | IGROV1 ovarian 19.3%

CSc1nc(=O)n(Cc2ccc(F)cc2)c(=O)n1Cc1ccc(C)cc1
inactive: RPMI-8226 leukemia 99.2% | OVCAR-8 ovarian 97.6% | OVCAR-5 ovarian 102% | OVCAR-4 ovarian 98.4% | SK-OV-3 ovarian 98.7% | IGROV1 ovarian 107% | OVCAR-3 ovarian 101% | HS 578T breast 109% | T-47D breast 87% | BT-549 breast 103% | MDA-MB-435 melanoma 117% | SW-620 colon 115% | MCF7 breast 91.1% | HCT-116 colon 97.5% | HCC-2998 colon 95.5% | KM12 colon 96.4%

C#Cc1ccc(-n2c(/C=C/c3ccc(O)cc3)nc3ncccc3c2=O)cc1
active: OVCAR-3 ovarian 4.59% | MDA-MB-435 melanoma -45.5%
inactive: RPMI-8226 leukemia 46.9% | OVCAR-8 ovarian 75.2% | OVCAR-5 ovarian 97.4% | OVCAR-4 ovarian 61% | SK-OV-3 ovarian 45.5% | IGROV1 ovarian 62.5% | HS 578T breast 64% | T-47D breast 67.4% | BT-549 breast 74.9% | SW-620 colon 34.5% | MCF7 breast 10.5% | HCT-116 colon 48.5% | HCC-2998 colon 93%

N#Cc1cccc(OCc2nc(N)nc(N)c2-c2ccc(Cl)c(Cl)c2)c1
inactive: RPMI-8226 leukemia 60.1% | OVCAR-8 ovarian 19.3% | OVCAR-5 ovarian 35.6% | OVCAR-4 ovarian 88.3% | SK-OV-3 ovarian 39% | IGROV1 ovarian 17.8% | OVCAR-3 ovarian 38.5% | HS 578T breast 49.7% | T-47D breast 71.5% | BT-549 breast 40.1% | MDA-MB-435 melanoma 21.3% | SW-620 colon 17.9% | MCF7 breast 28.5% | HCT-116 colon 12.1% | HCC-2998 colon 29.8%

COc1ccc(-c2nc3sccn3c2-c2nc3c([nH]2)C(=O)c2ccccc2C3=O)cc1
inactive: RPMI-8226 leukemia 74.7% | OVCAR-8 ovarian 96.2% | OVCAR-5 ovarian 89.8% | OVCAR-4 ovarian 84.1% | SK-OV-3 ovarian 109% | IGROV1 ovarian 105% | OVCAR-3 ovarian 114% | HS 578T breast 90.6% | T-47D breast 72% | BT-549 breast 112% | MDA-MB-435 melanoma 95.9% | SW-620 colon 101% | MCF7 breast 83.8% | HCT-116 colon 91% | HCC-2998 colon 95.7% | KM12 colon 103%

COc1ccc(Nc2ccnc(NCCNc3ccnc4cc(Cl)ccc34)n2)cc1
inactive: OVCAR-8 ovarian 59.5% | OVCAR-5 ovarian 51.2% | OVCAR-4 ovarian 37.1% | SK-OV-3 ovarian 74.7% | IGROV1 ovarian 24.6% | OVCAR-3 ovarian 60.3% | HS 578T breast 76.8% | T-47D breast 34.9% | BT-549 breast 61% | SW-620 colon 36.4% | MCF7 breast 14.3% | HCC-2998 colon 41.1% | KM12 colon 62.2%
active: RPMI-8226 leukemia -22.9% | MDA-MB-435 melanoma -39.1% | HCT-116 colon 3.11%

COc1ccc(Nc2cc(C)nc(NCCCNc3ccnc4cc(Cl)ccc34)n2)cc1
active: RPMI-8226 leukemia -58.8% | OVCAR-8 ovarian -8.6% | OVCAR-4 ovarian 4% | SK-OV-3 ovarian -25.3% | OVCAR-3 ovarian -82.1% | HS 578T breast -53.9% | T-47D breast -94.7% | BT-549 breast -82.9% | MDA-MB-435 melanoma -92.4% | SW-620 colon -56.7% | MCF7 breast -48.8% | HCT-116 colon -96.6% | HCC-2998 colon -70%
inactive: OVCAR-5 ovarian 18.3% | IGROV1 ovarian 29.7% | KM12 colon 20%

CN(C)N=Nc1nn(C(=O)Nc2ccc(Cc3ccccc3)cc2)c2ccccc12
inactive: RPMI-8226 leukemia 47.5% | OVCAR-8 ovarian 48.8% | OVCAR-5 ovarian 71% | OVCAR-4 ovarian 52.1% | SK-OV-3 ovarian 102% | IGROV1 ovarian 84.8% | OVCAR-3 ovarian 45.7% | HS 578T breast 100% | T-47D breast 24.3% | BT-549 breast 75% | MDA-MB-435 melanoma 48.5% | SW-620 colon 34.4% | MCF7 breast 21.1% | HCT-116 colon 62.1% | HCC-2998 colon 10.1% | KM12 colon 12.9%

COc1cc(C(=O)N2CCN(c3ccccc3OC)CC2)c(N)cc1OCCCN1CCN(c2ccccc2OC)CC1
inactive: RPMI-8226 leukemia 56.4% | OVCAR-8 ovarian 101% | OVCAR-5 ovarian 81.6% | OVCAR-4 ovarian 77.7% | SK-OV-3 ovarian 75.4% | IGROV1 ovarian 77.6% | OVCAR-3 ovarian 77.7% | HS 578T breast 99% | T-47D breast 50.9% | BT-549 breast 94.4% | MDA-MB-435 melanoma 101% | SW-620 colon 90.6% | MCF7 breast 96% | HCT-116 colon 81.9% | HCC-2998 colon 101% | KM12 colon 88.4%

Nc1c(C(=O)Nc2cccc(F)c2)sc2nc3c(cc12)C(=O)CCC3
active: OVCAR-3 ovarian -3.4% | MDA-MB-435 melanoma -43.8%
inactive: RPMI-8226 leukemia 43.1% | OVCAR-8 ovarian 63.9% | OVCAR-5 ovarian 38.2% | OVCAR-4 ovarian 57.8% | SK-OV-3 ovarian 25.6% | IGROV1 ovarian 44.1% | HS 578T breast 29.3% | T-47D breast 42.6% | BT-549 breast 48.4% | SW-620 colon 31.1% | MCF7 breast 11.9% | HCT-116 colon 29% | HCC-2998 colon 23.4% | KM12 colon 28.9%

O=C1NC(=O)c2ncccc21
inactive: RPMI-8226 leukemia 99.3% | OVCAR-8 ovarian 100% | OVCAR-5 ovarian 107% | OVCAR-4 ovarian 113% | SK-OV-3 ovarian 101% | OVCAR-3 ovarian 113% | HS 578T breast 124% | NCI/ADR-RES ovarian 106% | T-47D breast 102% | BT-549 breast 91.1% | MDA-MB-435 melanoma 100% | SW-620 colon 120% | MCF7 breast 95.5% | HCT-116 colon 102% | HCC-2998 colon 103% | KM12 colon 107%

COc1ccc(/C(=C2/O[C@@H]([C@H]3COC(C)(C)O3)[C@H]3OC(C)(C)O[C@@H]23)c2cc(OC)c(OC)c(OC)c2)cc1O
active: NCI/ADR-RES ovarian -10.5% | MDA-MB-435 melanoma -10.2% | KM12 colon 5.71%
inactive: RPMI-8226 leukemia 36.4% | OVCAR-8 ovarian 96.1% | OVCAR-5 ovarian 92.9% | OVCAR-4 ovarian 106% | SK-OV-3 ovarian 90.1% | IGROV1 ovarian 92.6% | OVCAR-3 ovarian 58.3% | T-47D breast 115% | BT-549 breast 67.5% | MCF7 breast 60.9% | HCT-116 colon 78.1%

COC(=O)C(=C\c1ccc2c(c1)OCO2)/C(=C/c1ccc2c(c1)OCO2)C(=O)OC
inactive: RPMI-8226 leukemia 98.7% | OVCAR-8 ovarian 103% | OVCAR-5 ovarian 98.9% | OVCAR-4 ovarian 106% | SK-OV-3 ovarian 105% | IGROV1 ovarian 87.1% | HS 578T breast 106% | NCI/ADR-RES ovarian 96.4% | T-47D breast 89.2% | BT-549 breast 95.5% | MDA-MB-435 melanoma 104% | SW-620 colon 110% | MCF7 breast 96.9% | HCT-116 colon 92.9% | HCC-2998 colon 94.6% | KM12 colon 102%

CCN(CC)Cc1cc(Nc2ccnc3cc(Cl)ccc23)ccc1OC
inactive: RPMI-8226 leukemia 72.2% | OVCAR-8 ovarian 91.7% | OVCAR-5 ovarian 109% | OVCAR-4 ovarian 68.2% | SK-OV-3 ovarian 102% | IGROV1 ovarian 94.5% | OVCAR-3 ovarian 93.6% | NCI/ADR-RES ovarian 89.5% | T-47D breast 102% | BT-549 breast 110% | MDA-MB-435 melanoma 77.9% | SW-620 colon 64.1% | MCF7 breast 86.7% | HCT-116 colon 69.1% | HCC-2998 colon 81% | KM12 colon 83.5%

COc1ccc2nc3cc(Cl)ccc3c(NCCNCC(C)O)c2c1 (centres undefined)
inactive: RPMI-8226 leukemia 19.8% | OVCAR-8 ovarian 17.1% | OVCAR-5 ovarian 24.6% | OVCAR-4 ovarian 37% | SK-OV-3 ovarian 37.5% | IGROV1 ovarian 26.2% | HS 578T breast 67.2% | NCI/ADR-RES ovarian 51.9% | T-47D breast 25.9% | BT-549 breast 88% | MDA-MB-435 melanoma 37.9% | SW-620 colon 19.9% | MCF7 breast 10.5% | HCT-116 colon 13.1% | HCC-2998 colon 40.8% | KM12 colon 25.5%
